PubChem BioAssay
Inconclusive results are not listed. Activity calls are given as the source filed them.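 How the source made its calls, unless noted: active means GFP signal, as percent of the solvent control, above the screen mean plus 3 SD, about 149; inconclusive means no reading because the compound's own fluorescence upset strain identification; inactive means the rest.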

Columns and labels:
[1] = yeast TOR pathway RPL19A-GFP modulators, primary screen, cell-based, S. cerevisiae, multiplex flow cytometry (AID 1862; in the data active means percent of DMSO control GFP below about 86%;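 further: lower values mimic rapamycin by blocking the RPL19A rise seen in DMSO cells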); settings: S. cerevisiae RPL19A-GFP strain, flow cytometry fluorescence, 3 h; at 10 µM; stronger effect = lower value
[2] = modulators of MEP2-GFP levels in yeast, primary screen, S. cerevisiae, multiplex flow cytometry (AID 1867;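 active means GFP response, as percent of the DMSO control, above the screen-wide mean plus 3 SD, about 139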;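 further: median GFP channel fluorescence of barcode-gated MEP2-GFP cells measured by flow cytometry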); settings: S. cerevisiae MEP2-GFP strain, 3 h, at 10 µM, stronger effect = higher value, 100% means same as DMSO wells
[3] = modulators of CIT2-GFP expression in yeast, primary screen, S. cerevisiae, GFP fusion, multiplex flow cytometry (AID 1870;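 active means percent response above a set limit, the screen-wide mean plus 3 SD, cut at about 130% in these data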;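 further: barcoded CIT2-GFP strain pooled with four other GFP strains with rapamycin as positive control; median GFP fluorescence per well over plate mean of DMSO wells so 100% = DMSO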); settings: 3 h, at 10 µM, stronger effect = higher value
[4] = modulators of LAP4-GFP expression in yeast, primary screen, S. cerevisiae, multiplex flow cytometry (AID 1873); settings: 3 h, at 10 µM, stronger effect = higher value
[5] = modulators of AGP1-GFP expression in yeast TOR pathway, primary screen, cell-based, multiplex flow cytometry, S. cerevisiae (AID 1887;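 active means GFP signal above the screen-wide mean plus 3 SD, that is over about 124.5% of the solvent control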;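 further: AGP1-GFP fusion strain of S. cerevisiae within a five-strain barcoded multiplex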); settings: 3 h, at 10 µM, stronger effect = higher value
[6] = inhibitors of CD8+ T cell-vesicle binding, pilot screen, LFA-1/ICAM-1 modulator project, MLPCN validation set, flow cytometry (AID 2523;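 active means response below a set limit, under 55% cells CD8-positive and vesicle-bound, and CD8 cells' 90th-percentile brightness under 279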;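 on vesicle binding response: mean PE anti-B7-1 fluorescence of CD8+ cells relative to row control; 100% = QL9-loaded vesicles with DMSO vehicle in the same plate row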); settings: 2C mouse CD8+ T cells, at 7 µM, stronger effect = lower value; double positive events: measured here: CD8+/vesicle+ event percentage
[7] = biological target: Integrin beta-1 (Homo sapiens) + Integrin alpha-4 (Homo sapiens) (UniProt P13612+P05556); assay: inhibition of HUTS-21 binding to VLA-4, pilot screen, VLA-4 allosteric modulator project, U937 cells, HUTS-21 mAb, flow cytometry, validation set (AID 2674;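 active means inhibition above 50%, about 3 SD of the validation set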;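 further: antibody binding induced by the VLA-4 ligand LDV present at three times its Kd; 0% = LDV ligand with antibody and no compound and 100% = antibody without LDV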); settings: HUTS-21 LIBS mAb binding, at 6.7 µM, stronger effect = higher value, binding induced by LDV ligand
Chain of Integrin beta-1 (Homo sapiens) + Integrin alpha-4 (Homo sapiens) (P05556 whole entry, looked up): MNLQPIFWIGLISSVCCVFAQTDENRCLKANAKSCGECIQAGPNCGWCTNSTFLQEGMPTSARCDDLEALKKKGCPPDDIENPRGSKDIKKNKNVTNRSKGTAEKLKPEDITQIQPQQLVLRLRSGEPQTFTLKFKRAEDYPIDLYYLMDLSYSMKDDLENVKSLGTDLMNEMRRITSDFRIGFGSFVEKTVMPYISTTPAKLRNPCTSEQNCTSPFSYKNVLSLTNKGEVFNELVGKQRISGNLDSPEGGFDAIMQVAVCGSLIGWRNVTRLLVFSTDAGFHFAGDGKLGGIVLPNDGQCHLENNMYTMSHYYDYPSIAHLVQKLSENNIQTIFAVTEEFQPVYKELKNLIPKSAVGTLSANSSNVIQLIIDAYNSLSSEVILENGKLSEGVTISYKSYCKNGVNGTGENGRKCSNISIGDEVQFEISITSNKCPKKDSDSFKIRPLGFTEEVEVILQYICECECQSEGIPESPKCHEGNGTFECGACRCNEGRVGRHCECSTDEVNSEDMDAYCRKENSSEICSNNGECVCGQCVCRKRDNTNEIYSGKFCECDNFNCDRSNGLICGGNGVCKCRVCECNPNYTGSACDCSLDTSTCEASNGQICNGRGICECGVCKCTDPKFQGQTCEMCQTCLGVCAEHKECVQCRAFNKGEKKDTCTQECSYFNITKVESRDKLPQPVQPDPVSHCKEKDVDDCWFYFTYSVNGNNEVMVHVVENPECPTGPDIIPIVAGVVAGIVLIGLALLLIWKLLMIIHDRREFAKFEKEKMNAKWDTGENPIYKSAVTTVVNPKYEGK
Chain of Integrin beta-1 (Homo sapiens) + Integrin alpha-4 (Homo sapiens) (P13612 whole entry, looked up): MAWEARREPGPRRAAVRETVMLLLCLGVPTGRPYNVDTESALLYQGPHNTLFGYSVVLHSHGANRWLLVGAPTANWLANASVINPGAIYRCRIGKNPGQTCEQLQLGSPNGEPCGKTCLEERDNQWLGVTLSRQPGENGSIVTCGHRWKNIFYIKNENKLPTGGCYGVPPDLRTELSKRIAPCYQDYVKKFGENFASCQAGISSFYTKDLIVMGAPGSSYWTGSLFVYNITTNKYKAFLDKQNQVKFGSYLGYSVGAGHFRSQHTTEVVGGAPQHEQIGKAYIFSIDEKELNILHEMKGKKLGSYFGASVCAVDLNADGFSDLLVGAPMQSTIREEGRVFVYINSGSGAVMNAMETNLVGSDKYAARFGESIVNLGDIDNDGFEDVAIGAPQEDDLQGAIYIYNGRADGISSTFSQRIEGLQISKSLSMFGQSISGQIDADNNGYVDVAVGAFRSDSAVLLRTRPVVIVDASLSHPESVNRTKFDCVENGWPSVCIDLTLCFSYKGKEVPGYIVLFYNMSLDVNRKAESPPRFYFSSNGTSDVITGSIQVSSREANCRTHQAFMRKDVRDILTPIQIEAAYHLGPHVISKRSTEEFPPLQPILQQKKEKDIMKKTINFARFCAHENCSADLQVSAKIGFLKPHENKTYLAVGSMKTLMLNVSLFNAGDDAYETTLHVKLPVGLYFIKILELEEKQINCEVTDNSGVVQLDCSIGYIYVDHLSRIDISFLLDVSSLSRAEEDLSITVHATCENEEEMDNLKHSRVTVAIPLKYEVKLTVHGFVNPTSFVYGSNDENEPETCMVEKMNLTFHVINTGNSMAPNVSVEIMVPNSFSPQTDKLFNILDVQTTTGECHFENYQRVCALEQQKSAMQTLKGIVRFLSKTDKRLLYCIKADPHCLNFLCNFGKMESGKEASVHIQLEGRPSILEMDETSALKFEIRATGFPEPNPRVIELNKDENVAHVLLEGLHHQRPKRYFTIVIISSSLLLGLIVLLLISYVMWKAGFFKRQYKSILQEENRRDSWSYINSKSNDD

[8] = superoxide lowering in aged yeast cells, pilot screen, validation compound set (AID 2706;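 active means superoxide response below 65% of plate, a cut near 3 SD across the whole screen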;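 further: yeast exposed to compound for one week at 30 degrees C before staining; 100% = mean of all compound wells on the same plate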); settings: S. cerevisiae aging, superoxide DHE fluorescence; at 10 µM; stronger effect = lower value
[9] = biological target: Beta-adrenergic receptor kinase 1 (Homo sapiens) (UniProt P25098); assay: GRK2 binders displacing RNA aptamer, biochemical, validation, human GRK2, bead flow cytometry (AID 488806;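 active means aptamer binding inhibition above 30%, about 3 SD of noise from non-fluorescent compounds; inactive means inhibition at or below 30%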); settings: bead-bound GRK2, FAM-aptamer displacement, at 10 µM, stronger effect = higher value
Chain of Beta-adrenergic receptor kinase 1 (Homo sapiens) (P25098 whole entry, looked up): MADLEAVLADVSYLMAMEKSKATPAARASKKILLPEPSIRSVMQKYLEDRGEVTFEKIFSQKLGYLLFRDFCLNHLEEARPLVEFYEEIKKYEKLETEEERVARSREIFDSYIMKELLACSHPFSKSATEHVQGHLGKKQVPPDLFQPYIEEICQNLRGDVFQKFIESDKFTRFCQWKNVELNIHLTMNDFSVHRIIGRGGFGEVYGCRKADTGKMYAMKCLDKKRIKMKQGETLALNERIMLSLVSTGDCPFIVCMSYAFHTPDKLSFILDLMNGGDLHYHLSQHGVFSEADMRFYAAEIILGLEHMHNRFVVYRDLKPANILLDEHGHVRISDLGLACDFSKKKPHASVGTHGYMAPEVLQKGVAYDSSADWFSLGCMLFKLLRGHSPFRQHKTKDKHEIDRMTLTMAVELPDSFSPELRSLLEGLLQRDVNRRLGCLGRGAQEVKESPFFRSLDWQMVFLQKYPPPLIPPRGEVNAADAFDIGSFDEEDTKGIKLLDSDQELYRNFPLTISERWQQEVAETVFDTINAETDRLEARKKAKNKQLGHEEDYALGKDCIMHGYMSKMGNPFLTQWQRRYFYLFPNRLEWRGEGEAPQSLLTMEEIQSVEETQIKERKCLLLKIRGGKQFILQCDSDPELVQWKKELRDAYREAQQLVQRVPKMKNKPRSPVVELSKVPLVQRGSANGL

[10] = biological target: Beta-2 adrenergic receptor (Homo sapiens) (UniProt P07550); assay: beta2AR agonists driving receptor internalization, pilot screen, cell-based, FAP fluorogen, flow cytometry, validation set (AID 504459;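 active means percent response above 42, roughly 3 SD of non-fluorescent test compounds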;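 further: agonist-driven loss of surface beta2AR via internalization measured by FAP dye flow cytometry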); settings: Am2.2-beta2AR cells, FAP surface receptor flow cytometry; at 10 µM; stronger effect = higher value
Chain of Beta-2 adrenergic receptor (Homo sapiens) (P07550 whole entry, looked up): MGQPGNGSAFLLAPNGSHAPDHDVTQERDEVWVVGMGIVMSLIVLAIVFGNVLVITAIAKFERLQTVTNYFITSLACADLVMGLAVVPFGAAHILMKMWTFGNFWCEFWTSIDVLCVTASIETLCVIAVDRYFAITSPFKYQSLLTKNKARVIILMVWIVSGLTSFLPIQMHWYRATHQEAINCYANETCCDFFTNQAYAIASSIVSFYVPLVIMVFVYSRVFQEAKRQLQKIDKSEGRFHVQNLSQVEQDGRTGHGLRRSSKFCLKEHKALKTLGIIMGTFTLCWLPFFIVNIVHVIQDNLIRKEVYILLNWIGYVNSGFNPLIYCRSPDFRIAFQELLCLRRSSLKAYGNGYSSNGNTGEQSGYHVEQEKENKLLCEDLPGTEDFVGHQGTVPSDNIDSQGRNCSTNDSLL

[11] = biological target: AP-2 complex subunit beta (Homo sapiens) (UniProt P63010); assay: inhibitors of arrestin peptide binding to AP2, pilot screen, biochemical, validation set, GST-AP2 beads, flow cytometry (AID 504541;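 active means inhibition above 54%, about 3 SD of non-fluorescent compounds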;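 further: AP2 carries R879A mutation and is captured from E. coli lysate; bead-bound FITC arrestin peptide fluorescence measuring arrestin peptide binding to AP2; 0% = DMSO wells and 100% = excess unlabeled arrestin peptide control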); settings: FITC arrestin peptide, at 10 µM, stronger effect = higher value, AP2 beta2 appendage fragment, R879A mutant
Chain of AP-2 complex subunit beta (Homo sapiens) (P63010 whole entry, looked up, the tested form may be a part, one chain of several): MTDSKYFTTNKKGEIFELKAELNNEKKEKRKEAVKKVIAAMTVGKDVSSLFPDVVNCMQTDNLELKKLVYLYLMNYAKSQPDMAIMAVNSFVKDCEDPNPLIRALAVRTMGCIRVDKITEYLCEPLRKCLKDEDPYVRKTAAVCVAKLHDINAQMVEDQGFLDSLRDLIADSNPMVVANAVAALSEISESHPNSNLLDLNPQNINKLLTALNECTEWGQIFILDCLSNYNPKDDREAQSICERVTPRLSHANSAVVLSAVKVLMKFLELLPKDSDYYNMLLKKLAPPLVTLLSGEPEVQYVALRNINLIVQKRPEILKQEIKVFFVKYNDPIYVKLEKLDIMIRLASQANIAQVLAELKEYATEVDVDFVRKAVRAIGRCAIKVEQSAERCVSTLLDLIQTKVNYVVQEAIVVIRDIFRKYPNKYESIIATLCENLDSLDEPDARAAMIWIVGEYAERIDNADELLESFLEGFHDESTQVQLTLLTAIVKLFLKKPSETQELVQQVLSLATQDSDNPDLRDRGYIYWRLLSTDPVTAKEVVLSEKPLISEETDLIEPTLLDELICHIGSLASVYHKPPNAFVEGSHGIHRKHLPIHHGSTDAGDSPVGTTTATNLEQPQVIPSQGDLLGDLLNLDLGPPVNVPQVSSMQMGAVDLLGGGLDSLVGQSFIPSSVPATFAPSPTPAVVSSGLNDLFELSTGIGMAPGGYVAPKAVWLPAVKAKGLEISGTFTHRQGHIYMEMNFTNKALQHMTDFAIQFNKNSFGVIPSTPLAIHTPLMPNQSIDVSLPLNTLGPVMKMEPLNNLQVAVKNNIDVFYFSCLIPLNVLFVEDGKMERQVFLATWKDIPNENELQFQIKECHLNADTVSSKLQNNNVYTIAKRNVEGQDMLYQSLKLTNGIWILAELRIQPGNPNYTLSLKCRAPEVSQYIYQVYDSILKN

[12] = yeast V-ATPase proton transport modulators, S. cerevisiae, pHLuorin, HTS validation (AID 504600; in the data active means response above about 15%;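 further: plate controls were DMSO for no effect and reference compound for full effect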); settings: S. cerevisiae pHLuorin cytosolic pH, at 10 µM, stronger effect = higher value
[13] = system: anti-desmoglein-3 scFv antibody binding to human DSG3; assay: inhibitors of anti-DSG3 scFv binding to DSG3, pilot screen, biochemical, validation compound set, bead-based, flow cytometry (AID 588368;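 active means binding below the plate cutoff, the plate median minus 3 SD, with a reading above zero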;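 further: signal is the median channel fluorescence of bead-bound GFP antibody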); settings: Protein G beads, DSG3-Fc, scFv-GFP binding, at 10 µM, stronger effect = lower value
[14] = inhibitors of fungal efflux pumps CDR1, CDR2, MDR1, pilot screen, validation compound set, multiplex, phenotypic (AID 588506;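 active means efflux inhibition above 0.42, the validation set average plus 4 SD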;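 further: Nile Red retained in cells so higher fluorescence means more efflux inhibition; 0 = negative control wells and 1 = enniatin B 25 µM full block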); settings: S. cerevisiae pump-expressing triplex, Nile Red efflux flow cytometry; at 10 µM; stronger effect = higher value; the pumps come from Candida albicans
[15] = biological target: ATP-binding cassette sub-family B member 6 (Homo sapiens) (UniProt Q9NP58); assay: ABCB6 transporter inhibitors, pilot screen, K562-ABCB6 cells, flow cytometry, validation set (AID 588550;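 active means inhibition above the screen-wide mean plus 3 SD, about 51%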;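 further: 0% = DMSO wells and 100% = benzethonium chloride 70 µM positive control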); settings: K562-ABCB6 porphyrin accumulation, 1 h, at 10 µM, stronger effect = higher value
Chain of ATP-binding cassette sub-family B member 6 (Homo sapiens) (Q9NP58 whole entry, looked up): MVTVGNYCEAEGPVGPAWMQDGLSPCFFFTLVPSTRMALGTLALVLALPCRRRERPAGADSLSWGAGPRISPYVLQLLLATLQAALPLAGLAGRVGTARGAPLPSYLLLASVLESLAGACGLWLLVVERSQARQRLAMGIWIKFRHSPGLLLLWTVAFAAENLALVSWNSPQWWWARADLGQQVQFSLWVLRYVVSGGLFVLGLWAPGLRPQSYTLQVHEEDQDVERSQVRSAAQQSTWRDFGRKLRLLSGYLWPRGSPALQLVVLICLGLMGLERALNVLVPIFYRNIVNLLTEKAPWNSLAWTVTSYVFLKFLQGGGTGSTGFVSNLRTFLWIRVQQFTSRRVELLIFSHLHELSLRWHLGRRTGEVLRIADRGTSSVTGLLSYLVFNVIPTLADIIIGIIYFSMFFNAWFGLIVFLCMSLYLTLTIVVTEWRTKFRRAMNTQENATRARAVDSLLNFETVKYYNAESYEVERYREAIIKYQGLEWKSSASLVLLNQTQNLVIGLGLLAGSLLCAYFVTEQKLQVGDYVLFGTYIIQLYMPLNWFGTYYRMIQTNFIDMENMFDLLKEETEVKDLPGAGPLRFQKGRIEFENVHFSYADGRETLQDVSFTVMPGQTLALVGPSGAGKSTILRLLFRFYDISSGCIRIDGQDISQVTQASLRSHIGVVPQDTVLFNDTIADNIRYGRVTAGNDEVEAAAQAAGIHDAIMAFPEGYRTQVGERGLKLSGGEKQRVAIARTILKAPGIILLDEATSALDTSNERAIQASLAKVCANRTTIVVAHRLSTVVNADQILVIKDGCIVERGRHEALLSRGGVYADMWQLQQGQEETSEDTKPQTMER

[16] = promoters of myeloid differentiation in arrested cells, primary screen, cell-based, GFP/MAC1 double positive, flow cytometry, validation set (AID 588685;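 active means differentiation response of at least 50%, scaled between solvent and reference control, from cells with both markers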;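 further: compound exposure lasts four days before antibody staining and flow analysis; 0% = DMSO wells and 100% = 5 µM fulvestrant positive control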); settings: ER-HoxA9 marrow cells, stronger effect = higher value, normalized: vehicle 0, fulvestrant 100

SMILES	percent of DMSO control GFP [1]	GFP response vs DMSO [2]	percent response of DMSO control [3]	GFP response vs DMSO [4]	GFP response, % of DMSO [5]	double positive events [6] [%]	vesicle binding response [6]	inhibition [7]	superoxide response (% of plate) [8]	aptamer binding inhibition [9]	response [10]	inhibition [11]	response [12]	binding (% of control) [13]	efflux inhibition (fraction of control) [14]	inhibition [15]	differentiation response [16]
CN(C)CCC(c1ccc(Cl)cc1)c1ccccn1 (stereo not given)	99% (inactive)	120% (inactive)	108% (inactive)	78.7% (inactive)	87.5% (inactive)	56.3	215% (inactive)	-7.12% (inactive)	94% (inactive)	-7% (inactive)	-9.09% (inactive)	4.35% (inactive)	18.1% (active)	107% (inactive)	0.05 (inactive)	7% (inactive)	37.7% (inactive)
CN1CCN(CC/C=C2/c3ccccc3Sc3ccc(S(=O)(=O)N(C)C)cc32)CC1	102% (inactive)	109% (inactive)	94.5% (inactive)	109% (inactive)	94.8% (inactive)	68.4	202% (inactive)	23% (inactive)	86% (inactive)	4% (inactive)	-1.99% (inactive)	-4.59% (inactive)	11% (inactive)	84.3% (inactive)	0.02 (inactive)	28% (inactive)	-13.3% (inactive)
COc1ccc2nc(S(=O)Cc3ncc(C)c(OC)c3C)[nH]c2c1 (stereo not given)	107% (inactive)	105% (inactive)	99.7% (inactive)	95.9% (inactive)	97.1% (inactive)	60.4	131% (inactive)	-13.2% (inactive)	84.9% (inactive)	2% (inactive)	24.8% (inactive)	-8.15% (inactive)	0.81% (inactive)	104% (inactive)	-0.16 (inactive)	-7% (inactive)	52.5% (active)
COc1cc(NC(=O)COc2ccccc2)c(OC)cc1NC(C)=O	101% (inactive)	133% (inactive)	114% (inactive)	94.6% (inactive)	101% (inactive)	59.7	216% (inactive)	-14.9% (inactive)	93% (inactive)	1% (inactive)	-3.81% (inactive)	-5.93% (inactive)	-0.91% (inactive)	110% (inactive)	-0.42 (inactive)	0% (inactive)	5.73% (inactive)
COC(=O)c1sccc1NC(=O)Nc1ccccc1F	100% (inactive)	103% (inactive)	105% (inactive)	88.2% (inactive)	101% (inactive)	69.3	197% (inactive)	5.61% (inactive)	93.7% (inactive)	-3% (inactive)	2% (inactive)	-3.3% (inactive)	-6.01% (inactive)	103% (inactive)	-0.28 (inactive)	23% (inactive)	7.13% (inactive)
CC(=O)c1cccc2c(O)c(C3=Nc4ccccc4C3=O)[nH]c12	88% (inactive)	118% (inactive)	114% (inactive)	85.3% (inactive)	90.8% (inactive)	69.7	202% (inactive)	-29.4% (inactive)	129% (inactive)	4% (inactive)	-1.02% (inactive)	-5.62% (inactive)	0.43% (inactive)	103% (inactive)	0.23 (inactive)	9% (inactive)	4.91% (inactive)
OCCOCCN1CCN(C(c2ccccc2)c2ccc(Cl)cc2)CC1 (stereo not given)	90.4% (inactive)	114% (inactive)	95.2% (inactive)	77% (inactive)	93.8% (inactive)	66.8	218% (inactive)	-0.33% (inactive)	95% (inactive)	1% (inactive)	3.36% (inactive)	0.96% (inactive)	1.14% (inactive)	110% (inactive)	-0.38 (inactive)	12% (inactive)	-1.64% (inactive)
CN1C2CCC1CC(OC(c1ccccc1)c1ccccc1)C2 (stereo not given)	101% (inactive)	96.2% (inactive)	108% (inactive)	99.9% (inactive)	98% (inactive)	64.3	247% (inactive)	19.3% (inactive)	93% (inactive)	-8% (inactive)	8.88% (inactive)	-19% (inactive)	1.18% (inactive)	98.4% (inactive)	-0.1 (inactive)	-11% (inactive)	26.6% (inactive)
COc1cc(COc2ccc3c(C)c(Cc4ccccc4)c(=O)oc3c2)cc(OC)c1OC	102% (inactive)	103% (inactive)	122% (inactive)	94% (inactive)	98.9% (inactive)	55	38.9% (inactive)	5.77% (inactive)	117% (inactive)	3% (inactive)	5.22% (inactive)	3.79% (inactive)	-1.95% (inactive)	97.2% (inactive)	0.08 (inactive)	-5% (inactive)	3.18% (inactive)
CCN(CC)c1ccc([C@H]2[C@@H]3CCCC[C@]3(O)CCN2CC(=O)NCc2ccco2)cc1	97.4% (inactive)	108% (inactive)	91% (inactive)	121% (inactive)	98.5% (inactive)	60.3	190% (inactive)	-25% (inactive)	95.1% (inactive)	4% (inactive)	47.5% (active)	-7.96% (inactive)	25.9% (active)	99.5% (inactive)	0.33 (inactive)	8% (inactive)	-7.2% (inactive)
